Assay outcomes from PubChem BioAssay.
RXFP1 antagonist – qHTS Assay for Antagonists of the Relaxin Receptor RXFP1; AID 1259400, 2018; 350,000 compounds, 0.59% hits; HEK293-RXFP1, relaxin-stimulated cAMP HTRF, 30 min; active compounds read low; activity change, negative = inhibition, % at 57.5 µM;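 active = activity change of -60% or lower, but not beyond a set lower limit; inconclusive = change between -60% and -40%, or beyond the set limit; inactive = change above -40%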
Target sequence (Q9HBX9 whole entry, looked up): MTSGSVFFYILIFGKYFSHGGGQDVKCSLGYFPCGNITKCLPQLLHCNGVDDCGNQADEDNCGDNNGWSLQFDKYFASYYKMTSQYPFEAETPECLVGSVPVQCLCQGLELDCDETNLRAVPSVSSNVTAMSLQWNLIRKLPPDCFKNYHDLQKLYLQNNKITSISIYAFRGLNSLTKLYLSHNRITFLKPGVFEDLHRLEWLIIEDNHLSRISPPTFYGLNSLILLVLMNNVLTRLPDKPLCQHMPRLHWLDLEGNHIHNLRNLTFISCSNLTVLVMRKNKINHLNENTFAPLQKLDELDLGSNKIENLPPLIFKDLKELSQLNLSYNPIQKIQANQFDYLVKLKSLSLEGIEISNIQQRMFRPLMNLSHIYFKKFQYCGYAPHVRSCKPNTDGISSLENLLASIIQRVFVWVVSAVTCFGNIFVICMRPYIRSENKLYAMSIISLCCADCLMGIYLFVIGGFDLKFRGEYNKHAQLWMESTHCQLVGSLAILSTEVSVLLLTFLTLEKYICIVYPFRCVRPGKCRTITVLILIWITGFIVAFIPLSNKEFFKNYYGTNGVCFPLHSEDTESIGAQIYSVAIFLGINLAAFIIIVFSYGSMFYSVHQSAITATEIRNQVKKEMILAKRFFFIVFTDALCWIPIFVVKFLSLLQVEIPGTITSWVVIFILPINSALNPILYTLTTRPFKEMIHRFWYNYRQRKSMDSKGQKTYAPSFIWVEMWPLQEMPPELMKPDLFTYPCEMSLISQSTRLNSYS
RXFP1 ag – qHTS Assay for Agonists of the Relaxin Receptor RXFP1. HEK293T-RXFP1 cAMP TR-FRET, 30 min; response scale: percent of porcine relaxin response, buffer zero. Relaxin receptor 1 (Homo sapiens), Q9HBX9. 370,000 compounds, 0.3% hits. Potency, µM (highest dose often 57.5 µM), hits mostly activators; active = well fitted activation curve with a large enough effect; inconclusive = small, poorly fitted or top-dose-only effect; also: nearly all actives have a fitted effect of over 60% in size
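HEK293 cells stably expressing RXFP1, treated 30 min at 37C with compounds plus PDE4 inhibitor Ro 20174; cAMP measured by HTRF TR-FRET. Normalized to buffer and 29 nM porcine relaxin; EC50 by Hill fit.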
gsp antagonist – qHTS for Antagonists of gsp, the Etiologic Mutation Responsible for Fibrous Dysplasia/McCune-Albright Syndrome: qHTS. gsp-mutant cells, cAMP HTRF, 30 min. Potency, µM (highest dose often 76.9 µM), most hits filed as inhibitors. 340,000 compounds, 0.4% hits. AID 624288, 2012; calls by dose curve; cell line not stated here;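 also: intracellular cAMP measured with PDE inhibitor Ro 20-1724 present during compound exposure; nearly all actives have a fitted effect of over 65% in size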
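HTRF cAMP read-out (cAMP-d2 plus anti-cAMP antibody-K in lysis buffer, 30 min RT). Before lysis, cells are exposed to compounds with […] for 30 min at 37C in DPBS containing Ca/Mg, BSA and Tween 20.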
Coupling enz – qHTS Assay for Inhibitors of Fructose-1,6-bisphosphate Aldolase from Giardia Lamblia: Coupling assay counterscreen. coupling enzyme system counterscreen, AmpLite Red fluorescence. AID 2472, 2010. 290,000 compounds, 0.67% hits. activity change, negative = inhibition, % at 58.2 µM, hits read low; in the data active = activity change below about -30%
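Compounds tested against the coupling enzymes alone at 57.5 uM final; readout was AmpLite Red fluorescence (525/598 nm) after 20 min at RT.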
gsp agonist – qHTS for Agonist of gsp, the Etiologic Mutation Responsible for Fibrous Dysplasia/McCune-Albright Syndrome: qHTS | gsp mutant cells, cAMP HTRF, 30 min | Potency, µM (doses to about 76.9 µM), actives largely listed as activators | 340,000 compounds, 0.13% hits; active = well fitted activation curve with a large enough effect; inconclusive = small, poorly fitted or top-dose-only effect, or another doubt; inactive = no such curve, though single readings can be large or run the other way; cell line not stated here;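 also: phosphodiesterase inhibitor Ro 20-1724 added with compounds to block cAMP breakdown; nearly all actives have a fitted effect of over 60% in size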
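Cells in DMEM/10% FBS with G418 were pretreated with compounds in DMSO plus […] (300 uM stock) for 30 min at 37C. cAMP was measured by HTRF (cAMP-d2 plus anti-cAMP antibody-K) after 30 min at room temperature.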
Giardia kill – Small Molecules that selectively kill Giardia lamblia: qHTS. Giardia lamblia trophozoite viability. activity change, % at 7.66 µM, hits read low. 340,000 compounds, 0.15% hits. AID 540267, 2011; in the data active = activity change below about -80%; inconclusive = between about -30% and that limit;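 also: parasites exposed to compound for two days anaerobically before the ATP read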
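Compounds were tested on trophozoites seeded at 100 cells/well and held 48 hrs at 37 deg C anaerobically. An ATP-based luminescent kit measured the remaining live cells.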
Numbers stand for hits; [ ] = remark or other dose. Only some compounds are listed: those with a hit (about 1.6% of all), similar ones and a draw of the others.

How did N#C/C(=C1\SCC(c2ccccc2Cl)S1)n1ccnc1 (stereo not given) do in these assays?
RXFP1 antagonist: inactive

How did O=C(Nc1ccc2nc(SCC(=O)N3CCOCC3)sc2c1)c1ccc(Cl)cc1 do in these assays?
RXFP1 antagonist: inconclusive; RXFP1 ag: inactive

How did CCc1cccc(NC(=O)CCn2nc(C)cc2C)c1 do in these assays?
RXFP1 antagonist: inactive; RXFP1 ag: inactive

What do the screens show for `CCC1Sc2ccccc2N(CC(=O)NCc2ccc(C)cc2)C1=O` (stereo not given)?
RXFP1 antagonist: inactive; RXFP1 ag: inactive

How did O=C(Nc1ncc([N+](=O)[O-])s1)c1ccc2c(c1)OCO2 do in these assays?
RXFP1 antagonist: inactive; RXFP1 ag: inactive; gsp antagonist: inactive; Coupling enz: -32; gsp agonist: inactive; Giardia kill: -95

Results for Cc1cc2[nH]c3c(c[n+](C)c4ccccc34)c2cc1C ?
RXFP1 antagonist: inconclusive; RXFP1 ag: inactive; gsp antagonist: inactive; Coupling enz: inactive; gsp agonist: inconclusive; Giardia kill: -83.7

Results for O=C(CCNC(=O)C1CCN(S(=O)(=O)c2ccc(F)cc2)CC1)NC1CC1 ?
RXFP1 antagonist: inactive; RXFP1 ag: inactive; gsp antagonist: inactive; Coupling enz: inactive; gsp agonist: inconclusive; Giardia kill: inactive

How did O=[N+]([O-])c1ccc2nc(SCc3ccccc3Cl)sc2c1 do in these assays?
RXFP1 antagonist: inactive; RXFP1 ag: inactive; gsp antagonist: 25µM; Coupling enz: inactive; gsp agonist: inactive; Giardia kill: inactive

How did COC(=O)[C@H](CC(C)C)N(Cc1ccccc1)S(=O)(=O)N(Cc1ccc(OC)cc1)[C@@H](CC(C)C)C(=O)OC do in these assays?
gsp antagonist: 50.1µM; Giardia kill: inactive

Results for CCC(Sc1ccc2nnc(-c3cccnc3)n2n1)C(=O)OC (stereo not given) ?
RXFP1 antagonist: inactive; RXFP1 ag: 14.1µM; gsp antagonist: inactive; Coupling enz: inactive; gsp agonist: inconclusive; Giardia kill: inactive

Results for O=C1NC(=S)S/C1=C\C=C\c1ccc([N+](=O)[O-])o1 ?
RXFP1 antagonist: inactive; RXFP1 ag: inactive; gsp antagonist: inconclusive; Coupling enz: inactive; gsp agonist: inactive[15.4 µM]; Giardia kill: -86

Results for Cc1ccc(C(C(=O)NCC2CCCO2)N(C(=O)c2snc(C(N)=O)c2N)c2ccccc2F)o1 (stereo not given) ?
RXFP1 antagonist: inconclusive; RXFP1 ag: inactive; gsp antagonist: inactive; Coupling enz: inactive; gsp agonist: inactive[15.4 µM]; Giardia kill: inactive

Results for COCCCNC(=O)CC(=O)N/N=C\c1ccc(SC)cc1 ?
RXFP1 antagonist: inactive; RXFP1 ag: inactive; gsp antagonist: inactive; Coupling enz: -70.0; gsp agonist: inactive; Giardia kill: inactive

How did COc1ccc(OC)c(-n2c(N)c(C(=O)NCC3CCCO3)c3nc4ccccc4nc32)c1 (stereo not given) do in these assays?
RXFP1 antagonist: inactive; RXFP1 ag: inactive; gsp antagonist: inconclusive; Coupling enz: inactive; gsp agonist: inactive; Giardia kill: inactive

What do the screens show for `Cc1ccc(/C=C(\C#N)C(=O)Nc2ccc(Br)cc2)o1`?
RXFP1 antagonist: inactive; RXFP1 ag: inconclusive
